Assay outcomes from PubChem BioAssay.
In the library only some 2.8% were active in any assay of this set; here they are far more common.
POLH inh: qHTS for Inhibitors of Polymerase Eta; DNA polymerase eta (Homo sapiens), Q9Y253; recombinant Pol eta, fluorescent DNA replication assay; Potency, µM (series often up to 114 µM), for inactives: at the top dose activity change, negative = inhibition, most hits filed as inhibitors; 1.2% of 390,000 active; further: potency means the concentration at half of the fitted maximal effect; on the % scale 0 is the no-effect control and ±100 the full control effect
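Fluorescent replication assay: 50 nM final substrate added after a 15 min room-temperature compound preincubation with 10 nM enzyme. Signal taken at 0 min and again at 10 min.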
Pol kappa inh: qHTS for Inhibitors of Polymerase Kappa | DNA polymerase kappa (Homo sapiens), Q9UBT6 | purified Pol kappa, fluorescent DNA synthesis assay, 10 min | Potency, µM (series often up to 107 µM), for the others: top-dose activity, negative = inhibition, usual class: inhibitors | 0.53% of 400,000 active | AID 588579, 2011; further: potency means the concentration at half of the fitted maximal effect; on the % scale 0 is the no-effect control and ±100 the full control effect
Target sequence (Q9UBT6 whole entry, looked up): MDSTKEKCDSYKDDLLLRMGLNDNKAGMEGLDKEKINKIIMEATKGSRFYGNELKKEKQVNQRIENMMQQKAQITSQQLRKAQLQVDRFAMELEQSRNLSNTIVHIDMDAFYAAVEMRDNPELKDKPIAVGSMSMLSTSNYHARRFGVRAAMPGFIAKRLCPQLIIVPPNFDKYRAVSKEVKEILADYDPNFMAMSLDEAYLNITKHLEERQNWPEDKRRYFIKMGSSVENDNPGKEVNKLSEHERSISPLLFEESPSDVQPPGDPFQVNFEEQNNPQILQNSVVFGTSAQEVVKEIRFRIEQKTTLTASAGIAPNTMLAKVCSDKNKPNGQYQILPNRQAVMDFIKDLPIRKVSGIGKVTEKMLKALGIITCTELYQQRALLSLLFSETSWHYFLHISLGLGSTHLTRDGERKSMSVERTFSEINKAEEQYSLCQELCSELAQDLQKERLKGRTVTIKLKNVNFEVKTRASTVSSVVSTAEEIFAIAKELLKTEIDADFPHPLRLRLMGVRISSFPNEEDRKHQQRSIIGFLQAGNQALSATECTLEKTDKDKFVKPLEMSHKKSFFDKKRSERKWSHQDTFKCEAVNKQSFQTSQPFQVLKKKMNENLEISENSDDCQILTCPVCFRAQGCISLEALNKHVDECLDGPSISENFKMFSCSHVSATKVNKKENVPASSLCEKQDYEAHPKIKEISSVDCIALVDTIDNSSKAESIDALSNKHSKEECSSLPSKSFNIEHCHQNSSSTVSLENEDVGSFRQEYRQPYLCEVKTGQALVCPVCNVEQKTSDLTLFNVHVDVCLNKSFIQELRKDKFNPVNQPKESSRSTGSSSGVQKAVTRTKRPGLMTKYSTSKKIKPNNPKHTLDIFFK
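Fluorescent qHTS in 1536-well format: enzyme (10 nM) and compound sat 15 min at room temperature before 50 nM substrate (final) was added. Signal taken at 0 and 10 min; no-enzyme buffer wells were negative controls.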
POLI inh: qHTS for Inhibitors of Polymerase Iota. DNA polymerase iota (Homo sapiens), Q9UNA4. Pol iota fluorescent replication assay, 10 min. Potency, µM (highest dose often 115 µM), without a hit: at the highest dose activity, negative = inhibition, usual class: inhibitors. 1% of 390,000 active; further: potency means the concentration at half of the fitted maximal effect
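Fluorescent replication assay read twice, at 0 min and 10 min after adding 50 nM (final) substrate. Enzyme (10 nM) and compounds were first incubated 15 min at room temperature; enzyme-free buffer wells were negative controls.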
WRN inhibitor: qHTS for Inhibitors of WRN Helicase; AID 651768, 2012; Bifunctional 3'-5' exonuclease/ATP-dependent helicase WRN (Homo sapiens), Q14191; 0.46% of 360,000 active; WRN helicase unwinding, fluorescent forked duplex, kinetic; Potency, µM (top dose mostly 114 µM), for inactives: at the top dose activity change, negative = inhibition, most hits filed as inhibitors; further: potency means the concentration at half of the fitted maximal effect; on the % scale 0 is the no-effect control and ±100 the full control effect; nearly all actives have a fitted effect of over 55% in size
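Fluorescence dequenching readout, ex 525 nm/em 598 nm, kinetic mode: forked duplex DNA (100 nM final) with adjacent fluorophore and quencher unwound by WRN (20 nM final) with 2 mM ATP. Compound preincubation 15 min, room temperature.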
Pol beta inh: qHTS Assay for Inhibitors of DNA Polymerase Beta; AID 485314, 2010; Pol beta primer extension/strand displacement, fluorescence kinetic; 1.3% of 340,000 active; Potency, µM (top dose mostly 114 µM), for inactives: at the highest dose activity change, negative = inhibition, usual class: inhibitors; further: potency means the concentration at half of the fitted maximal effect; on the % scale 0 is the no-effect control and ±100 the full control effect
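Human Pol beta at 10 nM; strand-displacement substrate 50 nM final. Compound exposure 15 min at room temperature before start, reaction 10 min at room temperature.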
PI5P4K alpha inh: qHTS for Inhibitors of phosphatidylinositol 5-phosphate 4-kinase (PI5P4K). PI5P4Kalpha enzyme, ADP-Glo luminescence, 60 min; stronger effect = lower value. 1.2% of 330,000 active. max response, %. AID 652105, 2013; active means max response of -50% or lower; inconclusive means between -30% and -50%; inactive means -30% or higher; further: value at the top dose of about 77 µM; on the % scale 0 is the no-effect control and ±100 the full control effect
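qHTS, 1536-well: enzyme/substrate mix, compound by pin tool, 5 microM ATP final; RT 60 min; ADP-Glo reagents 1 (45 min) then 2 (30 min); luminescence.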
TbPGK inh: qHTS for inhibitors of Phosphogylcerate Kinase: Hit Validation Screen; TbPGK coupled GAPDH assay, Kinase-Glo luminescence; shares compounds with Pol kappa inh; 79% of 500 active; Potency, µM (top dose mostly 57.5 µM), inactives show at the top dose activity change, negative = inhibition, hits mostly inhibitors; further: potency means the concentration at half of the fitted maximal effect; on the % scale 0 is the no-effect control and ±100 the full control effect; nearly all actives have a fitted effect of over 65% in size
POLI cherry-pick: qHTS for Inhibitors of Polymerase Iota: Confirmatory Assay for Cherry-picked Compounds | shares compounds with Pol kappa inh | Pol iota primer extension, TAMRA/BHQ fluorescence | Potency, µM, hits mostly inhibitors | 77% of 1,500 active; further: potency means the concentration at half of the fitted maximal effect
Numbers without * were called inactive; ? = inconclusive; / = not tested or not shown; ! = not active in a repeat; [ ] = dose if it differs, or a comment. Unless noted, the call rests on the fitted dose curve; in most records, active means well fitted curve in the direction sought with a large enough effect; inconclusive means small, poorly fitted or top-dose-only effect, or another doubt; inactive means no such curve, though single readings can be large; an effect the other way counts as inactive or inconclusive.

SMILES | POLH inh | Pol kappa inh | POLI inh | WRN inhibitor | Pol beta inh | PI5P4K alpha inh | TbPGK inh | others
COc1cccc(/C=N/Nc2ncccc2[N+](=O)[O-])c1OC | -8% | -9% | 38% | -5% | -22% | -24 | 16µM*
O=C(N/N=C/c1ccc(Cl)c([N+](=O)[O-])c1)c1ccc2c(c1)OCCO2 | ? | -10% | -24% | ? | / | -7 | / | POLI cherry-pick=75*
CCN1/C(=C/C(C)=C/c2sc3ccccc3[n+]2CC)Sc2ccccc21 | 40µM* | ? | 32µM* | 18µM* | 35µM* | -50*! | ?
Cc1ccccc1C(=O)NNC(=O)c1ccc2nc[nH]c2c1 | ? | -16% | ? | -14% | / | ? | /
O=C(N/N=C/C=C\c1ccccc1[N+](=O)[O-])c1cc(-c2ccc3ccccc3c2)n[nH]1 | ? | -30% | ? | -35% | 18µM* | -19 | / | POLI cherry-pick=38*
COc1ccc(/C=N/NC(=O)c2cc(C34CC5CC(CC(C5)C3)C4)[nH]n2)cc1O | -21% | -8% | 10% | -18% | -14% | -18 | /
CCOc1ccc(NCCC(O)c2ccc(F)cc2)cc1 (stereo not drawn) | ? | -7% | 172% | 5% | -4% | -5 | /
COc1ccc([C@@H]2C[C@H]3[C@@H](CN2S(=O)(=O)c2ccccc2)C(=O)C[C@@H](c2cccc(Cl)c2)N3S(=O)(=O)c2ccc(C)cc2)cc1 | / | / | / | -11% | / | 1 | /
Cc1ccc(S(=O)(=O)/N=C2/NC(=O)/C(=C/c3cccnc3)S2)cc1 | ? | -8% | ? | ? | ? | ? | /
CC(C)C(C(=O)O)N1C(=O)/C(=C/C=C/c2ccco2)SC1=S (stereo not drawn) | 0.79µM* | 3.2µM* | 1.1µM* | 3.5µM* | 1.6µM* | -94* | 2.6µM*
Cc1ccccc1C(=O)Nc1ccc2c(C#N)c3nc4ccccc4nc3n2c1 | 10µM* | -27% | 40% | 56µM* | ? | ? | / | POLI cherry-pick=?
CCN(CC)/[N+]([O-])=N/Oc1ccc([N+](=O)[O-])cc1[N+](=O)[O-] | / | -10% | -26% | / | / | / | /
COc1cc2c(=O)n(Cc3ccccc3Cl)c(=O)n(CC(=O)Nc3ccc(C)c(C)c3)c2cc1OC | 4% | 12% | 9% | / | 21% | / | /
CCC(=O)Nc1c(C#N)c2nc3ccccc3nc2n1-c1ccccc1C | 3% | 0% | ? | 3% | -1% | 0 | /
COc1ccc(C(=O)O/N=C(/C)c2cccs2)cc1 | -10% | -3% | 3% | -13% | 14% | -51* | 5.8µM*
S=c1[nH]nc(-c2cc(-c3ccccc3)n[nH]2)n1/N=C/C=C/c1ccccc1 | 43% | 4% | 10% | 3% | ? | -25 | /
C[n+]1ccccc1/C=C1\Sc2ccccc2N1CCO | -8% | -15% | 86% | -1% | -21% | -10 | /
Cn1c(N=Nc2ccccc2)nc2ccccc21 | -6% | -9% | 14% | -12% | -29% | -74* | 13µM*
CCOc1ccc(/C=N/NC(=O)c2[nH]ncc2Br)c(O)c1 | -7% | -1% | 21% | -7% | 23% | ? | 18µM*
CC1(C)CC(N=c2cc(-c3ccccc3)oc3ccc(Cl)cc23)CC(C)(C)N1 | ? | ? | ? | -31% | 4µM* | 2 | / | POLI cherry-pick=19*
COc1ccc(C(C[N+](=O)[O-])c2c(C)[nH]n(-c3ccccc3)c2=O)cc1 (stereo not drawn) | -13% | -10% | 1.6µM* | ? | -2% | 1 | / | POLI cherry-pick=67*
O=c1[nH]c2ccc(NCc3ccccc3F)cc2[nH]1 | 3% | -3% | 10% | / | 22% | / | /
COc1ccc(-c2nc3sc(CCNC(=O)C(=O)Nc4cccc(NC(C)=O)c4)c(C)n3n2)cc1 | ? | -1%[60.1 µM] | 4% | / | 13µM* | / | / | POLI cherry-pick=?
CO[C@@H]1CN(C)C(=O)c2ccc(NC(=O)C3CCCC3)cc2OC[C@@H](C)N(Cc2ccc(F)cc2)C[C@H]1C | / | / | / | -8% | / | -5 | /
Cc1nc(SC(C)C(=O)Nc2cccc(C(F)(F)F)c2)c2c(C)c(C(=O)O)sc2n1 (stereo not drawn) | ? | ? | 7% | ? | ? | 0 | / | POLI cherry-pick=34*
SMILES | POLH inh | Pol kappa inh | POLI inh | WRN inhibitor | Pol beta inh | PI5P4K alpha inh | TbPGK inh | others
COc1ccc(-c2cc3nc(C)n(N)c(=O)c3s2)cc1 | -6% | -12% | 10% | -5% | -9% | -53* | 4.1µM*
O=S(=O)(Nc1nc2n(n1)C(c1ccc(F)cc1)C=C(c1ccccc1)N2)c1ccc(Cl)cc1 (stereo not drawn) | ? | -11% | 22% | / | -16% | / | /
Cc1ccccc1S(=O)(=O)N1C[C@H]2CON(C)[C@H]2C[C@H]1c1cccc(Oc2ccccc2)c1 | -6% | -3% | 3% | -10% | / | 4 | /
CC(Oc1cccc(Cl)c1)C(=O)Nc1cc(Cl)ccc1N1CCOCC1 (stereo not drawn) | -12% | -17% | 14% | ? | / | 19 | /
O=C(NN=C1CCCCCC1)c1cc2ccccc2cc1O | -22% | -7% | 34% | 1% | 1% | -7 | /
COc1cccc(NS(=O)(=O)c2ccc(S(=O)(=O)N3CCCC3)cc2)c1 | -11% | 12% | 8% | -4% | / | -8 | /
COc1ccc(-c2nnc3sc(-c4ccco4)nn23)cc1OC | -6% | -7% | 13% | 1% | ? | / | /
CCN(C(=O)c1nn(-c2ccc(OC)c(Cl)c2)c(=O)c2c1c1ccccc1n2C)c1cccc(C(F)(F)F)c1 | -12% | -7% | 17% | / | 1% | / | /
O=C(CNC(=O)c1ccc(S(=O)(=O)N2CCCCC2)cc1)N/N=C/c1ccco1 | -4% | -9% | ? | -21%[11.6 µM] | 3% | -7 | / | POLI cherry-pick=12*
COc1ccc(/C=N\NC(=O)c2c(C)nc3ccc(Br)cn23)cc1 | ? | -33% | ? | -3% | ? | 4 | / | POLI cherry-pick=?
Cc1c(F)cccc1NS(=O)(=O)c1ccc(N2CCCC2=O)cc1 | -16% | -6% | -4% | -5% | / | -14 | /
COc1ccccc1CNC(=O)COC(=O)c1cc(C)nc2ccccc12 | -11% | -7% | 17% | -25% | / | 9 | /
O=c1oc2ccccc2cc1-c1cn2ccccc2n1 | -11% | 0% | 24% | -8% | 7% | -27 | ?
CCSc1nnc2c(n1)OC(c1sccc1C)N(C(C)=O)c1ccccc1-2 (stereo not drawn) | -12% | -8% | 0% | / | 28% | / | /
CCOC(=O)c1cc(-c2ccc(OC)cc2)nn1-c1ccccc1C(=O)O | -3% | -13% | -27% | -16% | 3.2µM* | -18 | ?
Cc1ccccc1C(=O)Nc1c(C)nc2ccccn2c1=O | -7% | -8%[60.1 µM] | -9% | / | -3% | / | /
